Measurements reported in the OligoGym collection.
Further: reference of the scale not given here.

The sequences below were run against GAB3 (assay: pooled miR-30 sensor sort-seq; sequence = guide strand). Conditions: shRNA.
Sequence TTGCAGACCTGACTGATGCTGT has a sensor-assay potency score (higher = more potent) of 0.324.
TTTCGATGTAGCTTTCTTCGTC showed a sensor-assay potency score (higher = more potent) of 0.694.
TTGACCTGTGTTGACCATCAGT was tested, and the sensor-assay potency score (higher = more potent) was -0.72.
TTTCCTTGAATCGTTATGCTTT gave a sensor-assay potency score (higher = more potent) of 0.221.
In the case of TTATTCTGAAATTCCTTCCGAA, the sensor-assay potency score (higher = more potent) is reported as 0.459.
For TTCCACACTGCACACTCGCTGA, the sensor-assay potency score (higher = more potent) was -0.565.
TTGCTGGAGTGCTTGTTCCTGT gave a sensor-assay potency score (higher = more potent) of -0.331.

What follows are sequences tested against GABBR1 in the same assay as above. Conditions: shRNA.
TTCTCATCAACTATCCACTGGA showed a sensor-assay potency score (higher = more potent) of 0.124.
Work on TAGTTTCTCCACAAATTCCTGG yielded a sensor-assay potency score (higher = more potent) of -0.496.
For TTGTTGTTGGTCGATGACCCTG, the sensor-assay potency score (higher = more potent) was -1.05.
In the case of TTCTCCTTCTCCAACAGCCGGG, the sensor-assay potency score (higher = more potent) is reported as -0.705.
Sequence TAAGACTTGGAGCAGATTCGGA has a sensor-assay potency score (higher = more potent) of -0.862.
Sequence TTCTGTGACAAGGAGAGGGTGT has a sensor-assay potency score (higher = more potent) of 0.0904.
TAGTCCGGCAGGATGTCCCTGC showed a sensor-assay potency score (higher = more potent) of -0.16.
TAGACAAATTGCACATGCCTAC was tested, and the sensor-assay potency score (higher = more potent) was -0.546.
In the case of TTTTCAAAGAGTTTCACGCGGG, the sensor-assay potency score (higher = more potent) is reported as -0.189.
In the case of TAGCCAATCTTCTTGTAGCTGC, the sensor-assay potency score (higher = more potent) is reported as -0.0319.
TAGTACATGAATGCAATGGAGA showed a sensor-assay potency score (higher = more potent) of -0.803.
In the case of TGAGGTTCCACATCCTAGCAGC, the sensor-assay potency score (higher = more potent) is reported as -0.132.
For TCCTTCTTTGTGAAGACCGTGT, the sensor-assay potency score (higher = more potent) was -0.749.
ATGGTAGCAATCTTCTTCCAGC was tested, and the sensor-assay potency score (higher = more potent) was -1.28.
Work on TTGGATAGCATGTTCTTCCCAG yielded a sensor-assay potency score (higher = more potent) of 0.0924.
TGGATCACACTTGCTGTCGTGG showed a sensor-assay potency score (higher = more potent) of -0.99.
With TCTTGGTGAACATGGAACCGTA the sensor-assay potency score (higher = more potent) was -1.08.
With TTGAGATTCGGGGAGATCCTTC the sensor-assay potency score (higher = more potent) was -0.396.
TTCAGCATGACAATCTCAGTTG showed a sensor-assay potency score (higher = more potent) of -0.723.
Sequence TAGGTCCATCTGTCTATCCCAA has a sensor-assay potency score (higher = more potent) of -0.913.
With TTGTGAGTGTAGACTGAGGGTA the sensor-assay potency score (higher = more potent) was -0.0666.
